Laboratory results reported in PubChem BioAssay AID1259421 (Broad Institute, 2018).
Where “and” joins values, the source holds several entries; their conditions need not be identical. Equal values may be shown once. In all, about 6,400 compounds went through this assay and about 610 (9.5%) were called active. Rule as the data show it: active = activity change below about -70%; inconclusive = no clear call, values can overlap the other calls; inactive = above that. The list comes from a sample in which actives are over-represented; it also holds similar structures and randomly drawn compounds. Some compounds were tested as several samples or in several runs, with calls that do not always agree. Where a SMILES comes first, the peptide text is derived from it. The star is where a group is joined. PhAc = O=C(Cc1ccccc1)*

Test: T. gondii ME49Luc in HeLa cells, luciferase assay, 72 h, no IFN-y (AID 1259421)
Settings: stronger effect = lower value, concentration not given here

| Structure (SMILES) | activity change, negative = inhibition |
| --- | --- |
| COc1nccc(-c2c(-c3ccc(F)cc3)ncn2C2CCC(O)CC2)n1 (stereo unspecified) | -77.2% (active) |
| CC(C)c1cc(C(=O)N2Cc3ccc(CN4CCN(C)CC4)cc3C2)c(O)cc1O | -63.5% (inactive) |
| CCC(CC)O[C@@H]1C=C(C(=O)O)C[C@H](N)[C@H]1NC(C)=O | 3.98% (inactive) |
| C=CC(=O)Nc1cccc(Oc2nc(Nc3ccc(N4CCN(C)CC4)cc3OC)ncc2Cl)c1 | -35.2% (inactive) |
| C=COCC(F)(F)F | 2.78% (inactive) |
| C#CC1(O)CCC2C3CCC4=Cc5oncc5CC4(C)C3CCC21C (stereo unspecified) | -93.9% (active) |
| Nc1[nH]nc2nc3ccccc3nc12 | 19.2% (inactive) |
| Oc1ccc(Cl)c2cccnc12 | 17.5% (inactive) and 6.79% (inactive) |
| COc1cc2c(N3CCN(C(=O)Nc4ccc(OC(C)C)cc4)CC3)ncnc2cc1OCCCN1CCCCC1 | 11% (inactive) |
| COC(=O)C1=C(C)NC(C)=C([N+](=O)[O-])[C@@H]1c1ccccc1C(F)(F)F | 1.1% (inactive) |
| Clc1ccc(C(Cn2ccnc2)OCc2ccc(Sc3ccccc3)cc2)c(Cl)c1 (stereo unspecified) | -73.4% (active) |
| O=C(N/N=C/c1ccc([N+](=O)[O-])o1)c1ccc(O)cc1 | -85.5% (active) |
| COc1ccc(CCN(C)CCCN2CCc3cc(OC)c(OC)cc3CC2=O)cc1OC | 10.1% (inactive) |
| COc1cc(F)c(C(C)C)cc1-c1ccc(C(F)(F)F)cc1CN1C(=O)O[C@H](c2cc(C(F)(F)F)cc(C(F)(F)F)c2)[C@H]1C | 13.2% (inactive) |
| COc1ccc(-c2cc(=O)c3c(O)cc(OC)c(OC)c3o2)c(OC)c1 | 12.5% (inactive) |
| Cn1cc(C(=O)[C@@H]2CCc3nc[nH]c3C2)c2ccccc21 | 3.43% (inactive) |
| CSc1ccc2c(c1)C(N1CCN(C)CC1)Cc1ccccc1S2 (stereo unspecified) | -82.4% (active) and -87% (active) and -85.3% (active) |
| CNC(=O)C1OC(n2cnc3c(NCc4cccc(I)c4)ncnc32)C(O)C1O (stereo unspecified) | 5.36% (inactive) |

| Structure (SMILES) | activity change, negative = inhibition |
| --- | --- |
| Nc1nnnn1-c1ccccc1 | 6.66% (inactive) |
| CCOC(=O)CNC(=O)[C@@H]1CCCN1C(=O)Cc1ccccc1 (PhAc-Pro-Gly-OEt) | 13.8% (inactive) |
| Cn1cnnc1Sc1c([N+](=O)[O-])ncn1C | 23.4% (inactive) and 9.93% (inactive) |
| COc1c(OC)c2occc2c2oc(=O)ccc12 | 9.46% (inactive) |
| C/C=C/C(=O)N(CC)c1ccccc1C | 14.6% (inactive) and 5.26% (inactive) |
| CCNC(=O)CCC/C=C/C[C@@H]1[C@H](C=C[C@H](O)CCc2ccccc2)[C@@H](O)C[C@@H]1O | -1.53% (inactive) |
| O=S(=O)(c1ccccc1)c1cnc2c(N3CCNCC3)cccc2c1 | 8.53% (inactive) |
| COC(=O)C1=C(C)NC(C)=C(C(=O)OCCN2CCN(C(c3ccccc3)c3ccccc3)CC2)C1c1cccc([N+](=O)[O-])c1 (stereo unspecified) | -60.9% (inactive) and -77.5% (active) |
| COc1cccc(N2CCN(C3=Nc4c(F)cccc4[C@H](CC(=O)O)N3c3cc(C(F)(F)F)ccc3OC)CC2)c1 | -1.57% (inactive) |
| Nc1nc2c(sc(=O)n2[C@@H]2O[C@H](CO)[C@@H](O)[C@H]2O)c(=O)[nH]1 | -8.34% (inactive) |
| CCC[C@@H](N[C@@H](C)C(=O)N1[C@@H](C(=O)O)C[C@@H]2CCCC[C@@H]21)C(=O)OCC | 10.1% (inactive) |
| C[C@@H](NCCCc1cccc(C(F)(F)F)c1)c1cccc2ccccc12 | 58.2% (inactive) |
| COC(=O)[C@H](Cc1cccc(C(=N)N)c1)[C@@H](C)NC(=O)c1ccc(-c2cc[n+]([O-])cc2)cc1 | -6.72% (inactive) |
| COc1ccc(CN(CCN(C)C)c2ncccn2)cc1 | 10.1% (inactive) and 11.2% (inactive) |
| O=C1c2ccccc2-n2c1nc1ccccc1c2=O | -48.4% (inactive) |
| C[C@H]1O[C@@H](n2cc(F)c(=O)[nH]c2=O)[C@H](O)[C@@H]1O | -95% (active) |
| CCC1=C[C@@H]2CN(C1)Cc1c([nH]c3ccccc13)[C@@](C(=O)OC)(c1cc3c(cc1OC)N(C)[C@H]1[C@@](O)(C(=O)OC)[C@H](OC(C)=O)[C@]4(CC)C=CCN5CC[C@]31[C@@H]54)C2 | -61.1% (inactive) |
| CCOc1ccc(N=C(C)Nc2ccc(OCC)cc2)cc1 | 3.11% (inactive) |
